According to PubChem BioAssay (Tox21):
Values joined by “and” are separate entries in the source; they are usually repeats but may differ in a detail not shown here. Identical values can stand only once. Results filed as inconclusive are left out. Some structures have more than one record in an assay (separate samples or runs), and their calls can disagree. Active and inactive are the calls of the source. Calls follow the shape of the dose curve; as a rule, active = well fitted curve in the direction sought with a large enough effect in the repeat runs; inconclusive = weak or mixed curves; inactive = no such curve, though single readings can be large; an effect the other way counts as inactive or inconclusive.

Legend:
[1] = qHTS RealTime-Glo MT Cell Viability Assay in HepG2 cells - 40 hour (AID 1224870); also: nearly all actives have a fitted effect of over 50% in size
Outline: (§1)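 HepG2 cells mixed with RealTime-Glo MT reagents (NanoLuc plus cell-permeant prosubstrate) were seeded at 600 cells/well, incubated 5 h at 37 C/5% CO2, then pinned with compounds in DMSO; nonlytic luminescence tracked viability during 40 h treatment.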

[2] = A CellTox Green Cytotoxicity Assay to monitor cytotoxicity in HEK293 cells - 40 hour (AID 1224871); also: nearly all actives have a fitted effect of over 45% in size
Outline: (§2)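 Real-time, in one plate: 600 HEK293 cells/well with dead-cell DNA dye, pinned compound after 5 h, 37 C incubation over 40 h; viable cells give no appreciable fluorescence.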

[3] = qHTS RealTime-Glo MT Cell Viability Assay in HEK293 cells - 16 hour (AID 1224872); also: top concentration of the series differs between compounds; nearly all actives have a fitted effect of over 50% in size
Outline: (§3)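 HEK293 cells were seeded at 600 cells/well together with NanoLuc luciferase and cell-permeant prosubstrate, preincubated 5 h at 37 C/5% CO2, then given compound in DMSO by pintool. Luminescence from viable-cell prosubstrate reduction was read repeatedly over 40 h.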

[4] = qHTS RealTime-Glo MT Cell Viability Assay in HepG2 cells - 8 hour (AID 1224873); also: nearly all actives have a fitted effect of over 55% in size
Outline: as §1

[5] = qHTS RealTime-Glo MT Cell Viability Assay in HEK293 cells - 40 hour (AID 1224874); details: RealTime-Glo luminescence; max response: stronger effect = lower value; also: nearly all actives have a fitted effect of over 50% in size; also: potency is read from the fitted curve at half-maximal effect
Outline: (§4)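 Kinetic, non-lysing viability readout. Seed HEK293 (600/well) with reagent, incubate 5 h at 37 C/5% CO2, pin 23 nL compound in DMSO, incubate at 37 C, read luminescence at 0, 8, 16, 24, 32, 40 h.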

[6] = A CellTox Green Cytotoxicity Assay to monitor cytotoxicity in HEK293 cells - 24 hour (AID 1224875); also: series mostly up to about 77 µM; nearly all actives have a fitted effect of over 45% in size
Outline: as §2

[7] = A CellTox Green Cytotoxicity Assay to monitor cytotoxicity in HepG2 cells - 16 hour (AID 1224876); also: nearly all actives have a fitted effect of over 45% in size; also: potency is read from the fitted curve at half-maximal effect
Outline: (§5)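 Cytotoxicity was tracked as dead-cell DNA fluorescence in HepG2 cells treated with test compounds at 37 C; each time-point value comes from one kinetic series spanning 0, 8, 16, 24, 32 and 40 h.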

[8] = qHTS RealTime-Glo MT Cell Viability Assay in HepG2 cells - 32 hour (AID 1224877); also: nearly all actives have a fitted effect of over 55% in size
Outline: (§6)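 HepG2 cells were seeded at 600 cells/well together with NanoLuc luciferase and a cell-permeant prosubstrate, preincubated 5 h at 37 C/5% CO2, then pin-dosed with compounds in DMSO. Nonlytic luminescence from viable cells was read at each time point.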

[9] = A CellTox Green Cytotoxicity Assay to monitor cytotoxicity in HepG2 cells - 24 hour (AID 1224878); also: nearly all actives have a fitted effect of over 45% in size; also: potency is read from the fitted curve at half-maximal effect
Outline: as §5

[10] = A CellTox Green Cytotoxicity Assay to monitor cytotoxicity in HepG2 cells - 40 hour (AID 1224879); also: nearly all actives have a fitted effect of over 40% in size; also: potency is read from the fitted curve at half-maximal effect
Outline: as §5

[11] = qHTS RealTime-Glo MT Cell Viability Assay in HEK293 cells - 0 hour (AID 1224880)
Outline: as §4

[12] = A CellTox Green Cytotoxicity Assay to monitor cytotoxicity in HEK293 cells - 32 hour (AID 1224881); also: nearly all actives have a fitted effect of over 40% in size
Outline: as §2

[13] = A CellTox Green Cytotoxicity Assay to monitor cytotoxicity in HepG2 cells - 32 hour (AID 1224883); also: nearly all actives have a fitted effect of over 50% in size; also: potency is read from the fitted curve at half-maximal effect
Outline: as §5

[14] = A CellTox Green Cytotoxicity Assay to monitor cytotoxicity in HEK293 cells - 8 hour (AID 1224884); also: nearly all actives have a fitted effect of over 35% in size
Outline: as §2

[15] = qHTS RealTime-Glo MT Cell Viability Assay in HepG2 cells - 16 hour (AID 1224885); also: nearly all actives have a fitted effect of over 50% in size
Outline: as §6

[16] = qHTS RealTime-Glo MT Cell Viability Assay in HEK293 cells - 24 hour (AID 1224886); also: nearly all actives have a fitted effect of over 50% in size; also: potency is read from the fitted curve at half-maximal effect
Outline: as §3

[17] = A CellTox Green Cytotoxicity Assay to monitor cytotoxicity in HEK293 cells - 16 hour (AID 1224888); also: nearly all actives have a fitted effect of over 35% in size
Outline: as §2

[18] = qHTS RealTime-Glo MT Cell Viability Assay in HepG2 cells - 0 hour (AID 1224889); also: nearly all actives have a fitted effect of over 50% in size
Outline: as §6

[19] = A CellTox Green Cytotoxicity Assay to monitor cytotoxicity in HepG2 cells - 0 hour (AID 1224882); also: nearly all actives have a fitted effect of over 35% in size
Outline: as §5

[20] = qHTS RealTime-Glo MT Cell Viability Assay in HEK293 cells - 8 hour (AID 1224887)
Outline: as §4
% is scaled to controls: 0 for no effect and ±100 for the full control effect.

COc1c2occc2cc2ccc(=O)oc12
active: Potency [5] 21.9 µM
inactive and 21.9 µM (active): Potency [16]
inactive: Potency [1] | Potency [2] | Potency [3] | outcome [4] | max response [5] -18.6% | Potency [6] | Potency [7] | Potency [8] | Potency [9] | Potency [10] | Potency [11] | Potency [12] | Potency [13] | Potency [14] | Potency [15] | Potency [17] | Potency [18]

CCCCC(CC)COC(=O)/C=C/c1ccc(OC)cc1 (stereo unspecified)
inactive: Potency [1] | Potency [2] | Potency [3] | outcome [4] | max response [5] -5.76% and 7.72% and 2.19% | Potency [6] | Potency [7] | Potency [8] | Potency [9] | Potency [10] | Potency [11] | Potency [12] | Potency [13] | Potency [14] | Potency [15] | Potency [16] | Potency [17] | Potency [18]

CCCNC(=O)NS(=O)(=O)c1ccc(Cl)cc1
inactive: Potency [2] | Potency [3] | outcome [4] | max response [5] 1.38% and -0.751% and 0.902% | Potency [6] | Potency [7] | Potency [8] | Potency [9] | Potency [10] | Potency [11] | Potency [12] | Potency [13] | Potency [14] | Potency [15] | Potency [16] | Potency [17] | Potency [18]

Cc1cc(=O)[nH]c(=S)[nH]1
inactive: Potency [2] | Potency [3] | outcome [4] | max response [5] -0.127% and 3.69% and 0.841% | Potency [6] | Potency [7] | Potency [8] | Potency [9] | Potency [10] | Potency [11] | Potency [12] | Potency [13] | Potency [14] | Potency [15] | Potency [16] | Potency [17] | Potency [18]

Nc1ccc(C(=O)O)cc1
inactive: Potency [2] | Potency [3] | outcome [4] | max response [5] -12% and -18.6% and -17.3% | Potency [6] | Potency [7] | Potency [8] | Potency [9] | Potency [10] | Potency [11] | Potency [12] | Potency [19] | Potency [13] | Potency [14] | Potency [15] | Potency [16] | Potency [17] | Potency [18]

NS(=O)(=O)c1cc(C(=O)O)c(NCc2ccco2)cc1Cl
19.6 µM (active) and inactive: Potency [10] | Potency [13]
17.4 µM (active) and inactive: Potency [9]
inactive: Potency [2] | Potency [3] | outcome [4] | max response [5] -14.3% and -0.726% and 2.65% | Potency [6] | Potency [8] | Potency [11] | Potency [12] | Potency [14] | Potency [15] | Potency [16] | Potency [17] | Potency [18]
22 µM (active) and inactive: Potency [7]

O=c1ccc2ccccc2o1
inactive: Potency [2] | Potency [3] | outcome [4] | max response [5] -0.397% and 6.44% and 2.9% | Potency [6] | Potency [7] | Potency [8] | Potency [9] | Potency [10] | Potency [11] | Potency [12] | Potency [13] | Potency [14] | Potency [15] | Potency [16] | Potency [20] | Potency [17] | Potency [18]

NNC(=O)c1ccncc1
inactive: Potency [2] | Potency [3] | outcome [4] | max response [5] 1.61% and 0.145% and 4.04% | Potency [6] | Potency [7] | Potency [8] | Potency [9] | Potency [10] | Potency [11] | Potency [12] | Potency [13] | Potency [14] | Potency [15] | Potency [16] | Potency [17] | Potency [18]

CC(O)C(=O)O (stereo unspecified)
inactive: Potency [2] | Potency [3] | outcome [4] | max response [5] 13.3% and 7.35% and 12.9% | Potency [6] | Potency [7] | Potency [8] | Potency [9] | Potency [10] | Potency [11] | Potency [12] | Potency [19] | Potency [13] | Potency [14] | Potency [15] | Potency [16] | Potency [20] | Potency [17] | Potency [18]

CCCCC1C(=O)N(c2ccccc2)N(c2ccccc2)C1=O
inactive: Potency [2] | Potency [3] | outcome [4] | max response [5] -7.32% and -1.19% and 8.39% | Potency [6] | Potency [7] | Potency [8] | Potency [9] | Potency [10] | Potency [11] | Potency [12] | Potency [19] | Potency [13] | Potency [14] | Potency [15] | Potency [16] | Potency [17]

Nc1ccn([C@H]2CC[C@@H](CO)O2)c(=O)n1
inactive: Potency [2] | Potency [3] | outcome [4] | max response [5] 5.91% and 4.06% and 6.95% | Potency [6] | Potency [7] | Potency [8] | Potency [9] | Potency [10] | Potency [11] | Potency [12] | Potency [13] | Potency [14] | Potency [15] | Potency [16] | Potency [17] | Potency [18]

O=C(O)c1[nH]n(-c2ccc(S(=O)(=O)O)cc2)c(=O)c1N=Nc1ccc(S(=O)(=O)O)cc1
inactive: Potency [2] | Potency [3] | outcome [4] | max response [5] -3.28% and -13% and 0.864% | Potency [6] | Potency [7] | Potency [8] | Potency [9] | Potency [10] | Potency [11] | Potency [12] | Potency [13] | Potency [14] | Potency [15] | Potency [16] | Potency [17] | Potency [18]
